Among the data in PubChem BioAssay are normalised cell number values, retold here.

SMILES strings stand for the structures. Several values for one entry are separate records, joined by “and”; a condition that tells them apart may be missing. Equal values may be shown once.

The nature of this assay: differential killing of epithelial or mesenchymal cells, primary screen, imaging, PC-3E GFP, TEM4-18 mCherry, co-culture (AID 1345086).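 Further: cells exposed to compound for 72 h before imaging.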 As to conditions: imaging cell counts, measured here: mesenchymal TEM4-18 mCherry cell survival, at 1 µM.
Turning to `CC12CC3CC(C)(C1)CC(N)(C3)C2`, the normalised cell number came to 1.

`CC(=O)OCC(CCn1cnc2cnc(N)nc21)COC(C)=O` gave a normalised cell number of 1.14.

In the case of `S=c1nc[nH]c2nc[nH]c12`, the normalised cell number was found to be 1.07.

`Oc1c(Cl)cc(Cl)c2cccnc12` came in with a normalised cell number of 1.01.

`CC1=NS(=O)(=O)c2cc(Cl)ccc2N1` came in with a normalised cell number of 1.14.

For the molecule `OC(Cn1cncn1)(Cn1cncn1)c1ccc(F)cc1F`, the normalised cell number was found to be 1.57.

Consider `NCCc1ccc(O)c(O)c1`, for which the normalised cell number is 1.44 and 0.87.

For `CN=C(NC#N)NCCSCc1nc[nH]c1C`, the normalised cell number was determined as 1.05.

With `COc1c(N2CCNC(C)C2)c(F)cc2c(=O)c(C(=O)O)cn(C3CC3)c12` (centres undefined), the normalised cell number was 1.11 and 1.05.

As to `CC1COc2c(N3CCN(C)CC3)c(F)cc3c(=O)c(C(=O)O)cn1c23` (centres undefined), the normalised cell number is 1.06 and 1.18.

Turning to `O=C(C1CCCCC1)N1CC(=O)N2CCc3ccccc3C2C1` (centres undefined), the normalised cell number is 1.42.

Consider `CCc1cc(C(N)=S)ccn1`, for which the normalised cell number was 0.97.

Consider `CC1=C(/C=C/C(C)=C/C=C/C(C)=C/C(=O)O)C(C)(C)CCC1`, for which the normalised cell number worked out at 0.93.

`CCCCNc1cc(C(=O)O)cc(S(N)(=O)=O)c1Oc1ccccc1` returned a normalised cell number of 1.05.

In the case of `O=c1[nH]cnc2[nH]ncc12`, the normalised cell number was determined as 1.15.

Regarding `O=C1c2c(O)ccc(O)c2C(=O)c2c(NCCNCCO)ccc(NCCNCCO)c21`, the normalised cell number stood at 0.12.

The molecule `O=C(O)c1cc(=O)c2c(OCC(O)COc3cccc4oc(C(=O)O)cc(=O)c34)cccc2o1` showed a normalised cell number of 1.63.

`CC(C)C(=O)Nc1ccc([N+](=O)[O-])c(C(F)(F)F)c1` returned a normalised cell number of 0.95.

In turn, `CC(COc1ccccc1)N(CCCl)Cc1ccccc1` (centres undefined) gave a normalised cell number of 1.43.

With `CCCc1nc2c(C)cc(-c3nc4ccccc4n3C)cc2n1Cc1ccc(-c2ccccc2C(=O)O)cc1`, the normalised cell number is 0.8.

In turn, `CC(=O)CC(c1ccccc1)c1c(O)c2ccccc2oc1=O` (centres undefined) showed a normalised cell number of 1.02.

Turning to `NS(=O)(=O)c1cc2c(cc1Cl)NCNS2(=O)=O`, the normalised cell number came out at 1.11.

As to `CS(=O)(=O)OCCCCOS(C)(=O)=O`, the normalised cell number stood at 1.19.

On to `CCOC(=O)C1=C(C)NC(C)=C(C(=O)OC)C1c1cccc([N+](=O)[O-])c1` (centres undefined), for which the normalised cell number stood at 1.31.

As to `COc1ccccc1OCCNCC(O)COc1cccc2[nH]c3ccccc3c12` (centres undefined), the normalised cell number is 1.13 and 1.

For the molecule `O=C(O)CCCc1ccccc1`, the normalised cell number came to 1.11.

Molecule `NNCCc1ccccc1` gave a normalised cell number of 0.91.

The molecule `CC1Cc2ccccc2N1NC(=O)c1ccc(Cl)c(S(N)(=O)=O)c1` (centres undefined) yielded a normalised cell number of 1.38.

Molecule `CC(C)Cc1ccc(C(C)C(=O)O)cc1` (centres undefined) displayed a normalised cell number of 1.11.

Molecule `N[C@@H]1CONC1=O` returned a normalised cell number of 1.71.

For the molecule `CCN(Cc1ccncc1)C(=O)C(CO)c1ccccc1` (centres undefined), the normalised cell number is 1.16.

Turning to `CCCc1cc(=O)[nH]c(=S)[nH]1`, the normalised cell number is 1.32.

For the molecule `O=C(O)c1cccnc1`, the normalised cell number stood at 1.11.

Molecule `CC(C[N+](C)(C)C)OC(N)=O` (centres undefined) showed a normalised cell number of 1.11.

For the molecule `COc1ccc(Cl)cc1C(=O)NCCc1ccc(S(=O)(=O)NC(=O)NC2CCCCC2)cc1`, the normalised cell number turned out to be 1.05.

`N[C@@H](Cc1cc(I)c(Oc2cc(I)c(O)c(I)c2)c(I)c1)C(=O)O` came in with a normalised cell number of 1.02.

In turn, `CC1(C)O[C@@H]2[C@@H](CO[C@@]3(COS(N)(=O)=O)OC(C)(C)O[C@@H]23)O1` showed a normalised cell number of 1.58.

The molecule `COCCOC(=O)C1=C(C)NC(C)=C(C(=O)OC(C)C)C1c1cccc([N+](=O)[O-])c1` (centres undefined) came in with a normalised cell number of 1.17.

Molecule `NNC(=O)c1ccncc1` returned a normalised cell number of 1.19.
